High-throughput results from PubChem BioAssay.
A selection: hits, their analogues and other compounds. The true share with any hit is near 21%.
Pf growth 96h: Primary qHTS for delayed death inhibitors of the malarial parasite plastid, 96 hour incubation | P. falciparum luciferase reporter growth, 96 h | Potency, µM (top dose mostly 28.7 µM), actives largely listed as inhibitors | 320,000 compounds, 6.9% hits | AID 504834, 2011
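Infected RBCs, 2% Hct / 0.05% parasitemia final; luciferase-reporter P. falciparum; cpd 96 h, 37 C, 5% CO2; luciferase detection reagent; luminescence.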
SARS PLP yeast: qHTS of Yeast-based Assay for SARS-CoV PLP; S. cerevisiae expressing SARS-CoV PLpro, growth rescue; Potency, µM (series often up to 32.9 µM), most hits filed as activators; 330,000 compounds, 0.19% hits; AID 485353, 2010; calls by dose curve; note: nearly all actives have a fitted effect of over 55% in size
Cycloheximide cs: Cycloheximide Counterscreen for Small Molecule Inhibitors of Shiga Toxin; 300,000 compounds, 12% hits; max response, %; cell reporter, cycloheximide protein synthesis inhibition counterscreen; AID 2314, 2010; in the data active = max response mostly above about 13%, no sharp cut-off; inactive = mostly below about 14%; note: read at 38.3 µM for the half of the compounds with a filed dose
Shiga inhibitor: A qHTS for Small Molecule Inhibitors of Shiga Toxin; inhibition, % at 38.7 µM; Vero cells, Shiga toxin protein synthesis inhibition reporter; 290,000 compounds, 9.2% hits; in the data active = inhibition mostly above about 28%, no sharp cut-off; inactive = mostly below about 43%
NS1 function inh: qHTS Assay for Inhibitors of Influenza NS1 Protein Function; Potency, µM (series often up to 46.1 µM); 270,000 compounds, 0.4% hits; calls by dose curve; note: actives are rising curves; nearly all actives have a fitted effect of over 50% in size
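Growth recovery, yeast-based: influenza A NS1 expressed in S. cerevisiae causes slow growth, and suppressors are detected by OD600. The parent strain without NS1 is used as positive control.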
Pf growth 48h: Primary qHTS for delayed death inhibitors of the malarial parasite plastid, 48 hour incubation; 310,000 compounds, 5.9% hits; P. falciparum luciferase growth in erythrocytes, 48 h; Potency, µM (titrated, usually from 28.7 µM), actives largely listed as inhibitors; AID 504832, 2011
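First compound was added to culture medium, then infected red cells at 0.1% parasitemia and 2% hematocrit (final). After incubation at 37 C under 5% CO2, luciferase detection reagent was dispensed and light output recorded.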
A number is an active result; i = inactive; ? = inconclusive; nt = no result shown; [ ] = remark or other dose. Unless noted, calls come from the whole dose curve; as a rule, active = well fitted inhibition curve with a large enough effect; inconclusive = small, poorly fitted or top-dose-only effect, or another doubt; inactive = no such curve, though single readings can be large or run the other way.

SMILES | Pf growth 96h | SARS PLP yeast | Cycloheximide cs | Shiga inhibitor | NS1 function inh | Pf growth 48h
Cc1ccc(Nc2nc(-c3ccc(S(=O)(=O)N4CCOCC4)cc3)cs2)cc1Cl | i | i | i | i | i | 10.4µM
CCN(CCO)c1nc(NCc2ccccc2)c2cnn(C)c2n1 | i | i | i | i | i | ?
Fc1cccc(/C=N/Nc2ccccn2)c1 | i | i | 55.8 | 81.1 | nt | i
N/C(Cc1nc(-c2ccc(F)cc2)cs1)=N\O | i | i | 22.0 | 43.4 | i | i
Cc1cc(N2CCN(c3nc(-c4ccccc4)cs3)CC2)c2ccccc2n1 | i | i | i | i | i | ?
C=CCc1cc(OC)ccc1OCCN1CC(C)OC(C)C1 (stereo not drawn) | i | i | i | nt | i | i
NC1=NC2(CCCCC2)N(c2cccc(Cl)c2)C(N)=N1 | ? | i | i | i | i | nt
O=[N+]([O-])c1cccc(N(CC2CO2)S(=O)(=O)c2ccccc2)c1 (stereo not drawn) | i | i | i | i | i | i
CC(=O)N1CC2([N+](=O)[O-])CN(C(C)=O)CC([N+](=O)[O-])(C1)C2(C)C | i | i | i | i | nt | i
Cc1ccc2cc(C#N)c(N3CCCN(C(=O)C4CCCO4)CC3)nc2c1 (stereo not drawn) | ? | i | i | i | i | 2.9µM
COc1cc(/C=N/NC(=O)c2ccc(-n3cccc3)cc2)ccc1O | i | i | i | i | i | i
Cc1ccc(C(=O)Cn2nc(C(=O)O)c3ccccc3c2=O)cc1C | i | i | i | i | i | i
CC(=O)c1c(C)[nH]c(C(=O)OCC(=O)NCCCc2ccccc2)c1C | 9.3µM | i | nt | nt | nt | ?
O=C(Oc1coc(CSc2nnc(NC(=O)C3CC3)s2)cc1=O)c1c(F)cccc1F | ? | i | i | i | nt | i
Oc1ccccc1OCCOc1ccccc1OCCOc1ccccc1O | ? | i | 9.8 | i | i | ?
CC1(C)OC1COc1c2ccoc2cc2oc(=O)ccc12 (stereo not drawn) | 0.37µM | i | i | i | i | i
COc1ccc(CNc2nc3c(c(=O)n(Cc4ccc(F)cc4)c(=O)n3C)n2C)cc1 | i | i | i | i | i | 9.3µM
CC(C)CCSc1nc2ccccc2[nH]1 | i | i | 52 | 102 | nt | i
Cc1ccc(CCNC(=O)C2CCN(S(=O)(=O)N3CCCCC3)CC2)cc1 | ? | i | i | i | i | i
CN1CCSc2ccc(C(=O)NCc3ccccc3)cc21 | i | i | 10 | 25 | i | ?
O=C(NC1CCN(Cc2ccccc2)CC1)c1cccc(S(=O)(=O)Nc2ccc(Br)cc2)c1 | ? | i | nt | nt | nt | 12µM
COc1ccc(CC(=O)OCC(=O)Nc2ccc(F)cc2)cc1 | i | i | nt | nt | nt | i
CCCCOCCCNS(=O)(=O)c1ccccc1 | i | i | i | i | i | i
O=C(CSc1nc(Nc2ccccc2)nc(N2CCOCC2)n1)Nc1ccc([N+](=O)[O-])cc1 | nt | i | i | i | i | 11.7µM
CC1CC(C)CN(C(=O)C2CCCN(c3ncnc4c3nc3n4CCCCC3)C2)C1 (stereo not drawn) | i | i | i | i | i | ?
SMILES | Pf growth 96h | SARS PLP yeast | Cycloheximide cs | Shiga inhibitor | NS1 function inh | Pf growth 48h
O=C(Cc1ccc(Cl)cc1)NNC(=S)NC(=O)c1cccs1 | i | i | i | 34 | i | i
Cc1cccc(N2CCN(C(=O)c3cc(C)oc3C)CC2C)c1 (stereo not drawn) | i | i | i | i | i | i
Cc1cc(C2=NNC(=NC3CC3)SC2)c(C)n1-c1c(C)n(C)n(-c2ccccc2)c1=O | i | i | i | i | ? | i
CC(C)(C)c1ccc(CN(Cc2ccccc2)C(c2ccccn2)c2nnnn2C(C)(C)C)cc1 (stereo not drawn) | nt | i | i | i | i | 1.7µM
CS(=O)(=O)N1CCC(Oc2ccccc2C(=O)NC2CCCCCC2)CC1 | i | i | 17 | i | i | i
Nc1c(-c2ccc(Cl)cc2)nnn1-c1ccccc1 | i | i | 45 | 98 | i | i
O=[N+]([O-])c1ccccc1/C=N\N1CCN(Cc2ccccc2Cl)CC1 | i | i | 16 | i | i | i
COc1ccc(S(=O)(=O)N(C)C[C@H]2Oc3ccc(NC(=O)c4ccncc4)cc3C(=O)N([C@H](C)CO)C[C@@H]2C)cc1 | nt | i | nt | nt | nt | nt
COc1cccc(N2C(=NC(=O)C3CCCCC3)SC3CS(=O)(=O)CC32)c1 (stereo not drawn) | i | i | i | i | i | i
CC(C)C(c1nnnn1Cc1ccco1)N1CCN(c2nc3ccccc3s2)CC1 (stereo not drawn) | nt | i | i | i | i | ?
Cc1nc(NC(=O)c2cccnc2)ccc1Br | nt | i | 32 | 57 | i | i
CCOC(=O)N1CCC(NC(=O)C(NC(=O)C2CCC(C)CC2)C(C)CC)CC1 (stereo not drawn) | ? | i | i | i | i | nt
CC(C)CC(c1nnnn1Cc1cccs1)N1CCN(c2nc3ccccc3s2)CC1 (stereo not drawn) | i | i | 20 | i | i | 12µM
